Results published in PubChem BioAssay (EPA / NIEHS).
“And” between values parts separate entries of the source, which are not always exact repeats. Equal entries are not always repeated. Records with an inconclusive call do not appear. Some structures have more than one record in an assay (separate samples or runs), and their calls can disagree. The source made the active and inactive calls. Rule for the calls, unless noted: active = hit-call score of the fitted dose curve at least 0.9, where 1 is the maximum; inconclusive = response in the unintended direction; inactive = score below 0.9.

Assays:
[1] = read-out: Transforming Growth Factor (TGFB1), TGFB1 (gene 7040); experiment: LTEA_HepaRG_TGFB1: Life Technologies and Expression Analysis (LTEA) Assay for Transforming Growth Factor (TGFB1) Transporter using HepaRG (AID 2283533; active = hit-call score of the fitted dose curve at least 0.9, where 1 is the maximum; inactive = score below 0.9); conditions: mRNA level, 48 h; actives raise or lower the signal
Method in brief: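 TGFB1 transcript measured by qRT-PCR with normalisation to three housekeeping genes (ACTB, GAPDH, POLR2A); human HepaRG line treated in duplicate for 48 hr with an 8-point series topping at 100 uM, 0.5% DMSO vehicle, bidirectionally fitted.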

TIMP1, TIMP1 (gene 7076) = experiment: LTEA_HepaRG_TIMP1: Life Technologies and Expression Analysis (LTEA) Assay for TIMP1 using HepaRG (AID 2283534; active = hit-call score of the fitted dose curve at least 0.9, where 1 is the maximum; inactive = score below 0.9); conditions: mRNA level, 48 h; actives raise or lower the signal
Method in brief: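 Bidirectional change in TIMP1 transcript versus 0.5% DMSO, measured by TaqMan qRT-PCR with three housekeeping genes for normalization. HepaRG human liver cells dosed 48 h in duplicate, top concentration 100 uM with half-log dilutions.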

[2] = read-out: Tumor necrosis factor receptor 1 (TNFRSF1A), TNFRSF1A (gene 7132); experiment: LTEA_HepaRG_TNFRSF1A: Life Technologies and Expression Analysis (LTEA) Assay for Tumor necrosis factor receptor 1 (TNFRSF1A) using HepaRG (AID 2283535; active = hit-call score of the fitted dose curve at least 0.9, where 1 is the maximum; inactive = score below 0.9); conditions: mRNA level, 48 h; actives raise or lower the signal
Method in brief: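 mRNA measured by qRT-PCR (TaqMan, Fluidigm arrays) against ACTB/GAPDH/POLR2A housekeepers after 48 h chemical exposure of HepaRG cells. Top concentration 100 uM, half-log 8-point series, duplicates; vehicle 0.5% DMSO, both fit directions.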

[3] = read-out: Thyroid Hormone Responsive (THRSP), THRSP (gene 7069); experiment: LTEA_HepaRG_THRSP: Life Technologies and Expression Analysis (LTEA) Assay for Thyroid Hormone Responsive (THRSP) using HepaRG (AID 2283536; active = hit-call score of the fitted dose curve at least 0.9, where 1 is the maximum; inactive = score below 0.9); conditions: mRNA level, 48 h; actives raise or lower the signal
Method in brief: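 Differentiated HepaRG cells treated 48 h in serum-free induction medium with 8 half-log concentrations up to 100 uM (0.5% DMSO), duplicates. THRSP mRNA by TaqMan qRT-PCR normalised to ACTB, GAPDH, POLR2A; bidirectional fit versus DMSO.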

[4] = read-out: Cellular tumor antigen p53 (Homo sapiens) (UniProt P04637); experiment: LTEA_HepaRG_TP53: Life Technologies and Expression Analysis (LTEA) Assay for Tumor Protein P53 (TP53) using HepaRG (AID 2283537; active = hit-call score of the fitted dose curve at least 0.9, where 1 is the maximum; inactive = score below 0.9); conditions: mRNA level, 48 h; actives raise or lower the signal
Method in brief: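 Differentiated HepaRG cells in serum-free induction medium exposed 48 h in duplicate to 8 half-log concentrations, top 100 uM, 0.5% DMSO. TP53 mRNA by TaqMan qRT-PCR (Fluidigm), normalized to ACTB, GAPDH, POLR2A; fitted bidirectionally versus DMSO.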

[5] = read-out: UDP glucuronosyltransferase (UGT1A1), UGT1A1 (gene 54658); experiment: LTEA_HepaRG_UGT1A1: Life Technologies and Expression Analysis (LTEA) Assay for UDP glucuronosyltransferase (UGT1A1) using HepaRG (AID 2283538; active = hit-call score of the fitted dose curve at least 0.9, where 1 is the maximum; inactive = score below 0.9); conditions: mRNA level, 48 h; actives raise or lower the signal
Method in brief: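 HepaRG cells, 0.5% DMSO vehicle, 48 h exposure in serum-free induction medium to 8-point half-log series topping at 100 uM, in duplicate. UGT1A1 mRNA by Fluidigm qRT-PCR, normalized to ACTB/GAPDH/POLR2A; bidirectional fit versus DMSO.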

[6] = read-out: UDP glucuronosyltransferase (UGT1A6), UGT1A6 (gene 54578); experiment: LTEA_HepaRG_UGT1A6: Life Technologies and Expression Analysis (LTEA) Assay for UDP glucuronosyltransferase (UGT1A6) using HepaRG (AID 2283539; active = hit-call score of the fitted dose curve at least 0.9, where 1 is the maximum; inactive = score below 0.9); conditions: mRNA level, 48 h; actives raise or lower the signal
Method in brief: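 Expression was quantified by TaqMan qRT-PCR on Fluidigm arrays with ACTB/GAPDH/POLR2A normalization and bidirectional fitting against 0.5% DMSO. HepaRG cells (~100,000/well) were treated in duplicate for 48 h at eight half-log concentrations up to 100 uM in serum-free induction medium.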

[7] = read-out: X-box binding protein 1 (XBP1), XBP1 (gene 7494); experiment: LTEA_HepaRG_XBP1: Life Technologies and Expression Analysis (LTEA) Assay for X-box binding protein 1 (XBP1) using HepaRG (AID 2283540; active = hit-call score of the fitted dose curve at least 0.9, where 1 is the maximum; inactive = score below 0.9); conditions: mRNA level, 48 h; actives raise or lower the signal
Method in brief: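 XBP1 transcript by qRT-PCR (housekeeping-normalized: ACTB, GAPDH, POLR2A) after 48 h chemical treatment of HepaRG cells, 8-point half-log series topping at 100 uM, vehicle 0.5% DMSO. Gain and loss of signal fitted relative to DMSO.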

[8] = LTEA_HepaRG_LDH_cytotoxicity: Cytotoxicity Assessment in the Life Technologies and Expression Analysis (LTEA) Assay (AID 2283563);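 for AC50: LDH activity released into spent culture medium as a marker of cell death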
Method in brief: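 LDH release into culture medium read after 48 h chemical treatment of HepaRG cells. Duplicate wells, eight-point half-log series topping at 100 uM, 0.5% DMSO vehicle and baseline.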

[9] = ATG_XTT_Cytotoxicity: Cytotoxicity Assessment in the Attagene TRANS-FACTORIAL HepG2 Assay (AID 2283584);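 for AC50: cells exposed to compound for 24 h before reading; active means loss of viability signal versus DMSO baseline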
Method in brief: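 Viability endpoint from XTT after 24 h chemical exposure of reporter-transfected human HepG2 liver cells; signal loss fitted relative to DMSO negative control.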

[10] = TOX21_p53_BLA_p2_viability: Viability Assessment in the Tox21 HCT-116 p53 Agonism Beta-lactamase Assay, Phase 2 (AID 2283591);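 note: compound exposure lasted 16 h at 37 °C; actives lower the ATP signal meaning cytotoxicity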
Method in brief: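 HCT116 p53-bla cells, 4000/well, dosed after 5 h plating (217-fold dilution of DMSO stocks) and incubated 16 h at 37C. Viability taken as cellular ATP by CellTiter-Glo luminescence after 30 min RT; signal loss marks cytotoxicity.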

[11] = biological target: Cellular tumor antigen p53 (Homo sapiens) (UniProt P04637); experiment: TOX21_p53_BLA_p2_ratio: Tox21 HCT-116 p53 Agonism Beta-lactamase Assay, Ratio, Phase 2 (AID 2283592)
Chain of Cellular tumor antigen p53 (Homo sapiens) (P04637 whole entry, looked up): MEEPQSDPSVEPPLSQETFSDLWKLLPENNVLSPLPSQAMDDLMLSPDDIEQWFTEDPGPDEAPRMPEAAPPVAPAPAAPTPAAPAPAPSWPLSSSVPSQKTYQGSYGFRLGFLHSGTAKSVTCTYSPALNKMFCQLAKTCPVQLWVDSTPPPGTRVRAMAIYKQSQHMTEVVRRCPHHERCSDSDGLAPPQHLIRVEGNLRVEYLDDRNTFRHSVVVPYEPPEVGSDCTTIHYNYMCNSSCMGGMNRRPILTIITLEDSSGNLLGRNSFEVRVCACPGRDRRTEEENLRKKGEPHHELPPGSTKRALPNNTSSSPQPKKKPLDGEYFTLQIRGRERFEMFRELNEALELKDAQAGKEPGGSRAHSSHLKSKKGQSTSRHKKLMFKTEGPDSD
Method in brief: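 Gain-of-signal p53 agonism was scored from the beta-lactamase FRET ratio (460/530 nm, 405 nm excitation) in HCT116 cells treated 16 h at 37C, 5% CO2, with DMSO serving as negative control and baseline.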

[12] = TOX21_p53_BLA_p3_viability: Viability Assessment in the Tox21 HCT-116 p53 Agonism Beta-lactamase Assay, Phase 3 (AID 2283593);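 note: cells exposed to compound for 16 h before reading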
Method in brief: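 HCT116 cells, 4000/well, dosed 5 h after plating by pin transfer (217-fold dilution from DMSO stock) and incubated 16 h at 37C, 5% CO2. Viability read as ATP luminescence with CellTiter-Glo after 30 min at room temperature.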

[13] = biological target: Cellular tumor antigen p53 (Homo sapiens) (UniProt P04637); experiment: TOX21_p53_BLA_p3_ratio: Tox21 HCT-116 p53 Agonism Beta-lactamase Assay, Ratio, Phase 3 (AID 2283596)
Method in brief: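 HCT116 p53-bla cells (4000/well) given compound in DMSO (217-fold dilution) after 5 h, incubated 16 h at 37C. CCF4-AM substrate 2 h at room temperature; 460/530 nm emission ratio, gain fitted against DMSO.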

[14] = TOX21_p53_BLA_p4_viability: Viability Assessment in the Tox21 HCT-116 p53 Agonism Beta-lactamase Assay, Phase 4 (AID 2283597);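 note: hits lower the luminescence signal meaning cytotoxicity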
Method in brief: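 Following a 16 h exposure at 37C, the treated HCT116 wells were first read for the FRET ratio. They were then lysed with CellTiter-Glo, and ATP luminescence was recorded after 30 min at room temperature.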

[15] = biological target: Cellular tumor antigen p53 (Homo sapiens) (UniProt P04637); experiment: TOX21_p53_BLA_p5_ratio: Tox21 HCT-116 p53 Agonism Beta-lactamase Assay, Ratio, Phase 5 (AID 2283599)
Method in brief: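 HCT-116 p53-bla cells (4000/well) plated 5 h, dosed with compound (217-fold DMSO dilution) for 16 h at 37 C; CCF4-AM substrate 2 h at room temperature. Activity is the 460/530 nm emission ratio (405 nm excitation), fitted in gain-of-signal direction versus DMSO.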

[16] = TOX21_p53_BLA_p5_viability: Viability Assessment in the Tox21 HCT-116 p53 Agonism Beta-lactamase Assay, Phase 5 (AID 2283600)
Method in brief: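 After the 460/530 nm beta-lactamase measurement, the wells received an ATP-detection luciferase reagent; signal was read 30 min later at RT. Compound treatment lasted 16 h on cells pre-incubated 5 h post-seeding.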

[17] = biological target: Cellular tumor antigen p53 (Homo sapiens) (UniProt P04637); experiment: TOX21_p53_BLA_p4_ratio: Tox21 HCT-116 p53 Agonism Beta-lactamase Assay, Ratio, Phase 4 (AID 2283601)
Method in brief: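 HCT-116 p53 beta-lactamase reporter cells (4000/well) preincubated 5 h, then compound (217-fold dilution of DMSO stock) for 16 h at 37C. CCF4-AM substrate added 2 h at room temperature; 460/530 nm emission ratio fitted upward versus DMSO.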

[18] = Tanguay_ZF_120hpf_MORT_legacy: (Legacy) Oregon State University Tanguay Lab 120 Hour Post-fertilization zebrafish Assay for Mortality (AID 2283633);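 for AC50: fitted as increase in binary mortality versus DMSO negative control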
Method in brief: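 Static waterborne exposure from 6 to 120 hpf at 28C of single dechorionated wild-type (5D) embryos per well, 0.64% DMSO final. Death recorded present/absent by brightfield at 24 and 120 hpf.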

[19] = Tanguay_ZF_120hpf_YSE_legacy: (Legacy) Oregon State University Tanguay Lab 120 Hour Post-fertilization zebrafish Assay for Yolk Sac Edema (AID 2283634);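 for AC50: actives raise the incidence of yolk sac edema above the DMSO baseline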
Method in brief: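 Presence or absence of yolk sac edema was recorded at 120 hpf in surviving larvae. These were wild-type Tropical 5D embryos, chorion removed at 4 hpf, held in static exposure at 28C from 6 hpf with 0.64% DMSO vehicle.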

Measured: AC50

CC(C)(C)C(O)/C(=C\c1ccc(Cl)cc1Cl)n1cncn1 (stereo not given)
active: TIMP1, TIMP1 (gene 7076) 69.2 µM | [5] 69.2 µM | [6] 36.4 µM | [8] 72.9 µM | [9] 56.3 µM | [14] 51.8 µM | [19] 34.4 µM
inactive: all other assays above

CCCN(CCOc1c(Cl)cc(Cl)cc1Cl)C(=O)n1ccnc1
active: [1] 27.6 µM | [3] 3.79 µM | [4] 17.6 µM | [5] 73.7 µM | [6] 72.5 µM | [7] 78.8 µM | [8] 36 µM | [11] 86.1 µM | [13] 75 µM | [15] 75.3 µM | [17] 74.6 µM
inactive: TIMP1, TIMP1 (gene 7076) | [2] | [9] | [10] | [12] | [13] | [14] | [15] | [16] | [17] | [18] | [19]

ClC1C(Cl)C(Cl)C(Cl)C(Cl)C1Cl (stereo not given)
active: [5] 780 nM and 3.95 µM | [14] 72.6 µM | [15] 86.7 µM
inactive: [1] | TIMP1, TIMP1 (gene 7076) | [2] | [3] | [4] | [6] | [7] | [8] | [9] | [10] | [11] | [12] | [13] | [14] | [15] | [16] | [17] | [18] | [19]

O=S(=O)(O)C(F)(F)C(F)(F)C(F)(F)C(F)(F)C(F)(F)C(F)(F)C(F)(F)C(F)(F)F
inactive: [1] | TIMP1, TIMP1 (gene 7076) | [2] | [3] | [6] | [7] | [8] | [9] | [10] | [11] | [12] | [13] | [15] | [16] | [17] | [18] | [19]
active: [1] 48 µM | [3] 34.2 µM and 45.8 µM and 60 µM | [4] 50 µM and 48 µM | [5] 12.9 µM and 11.5 µM and 11.9 µM | [6] 89.2 µM and 47 µM | [8] 75.8 µM and 79.2 µM and 75.4 µM | [9] 151 µM and 157 µM | [10] 46.1 µM | [12] 61.4 µM | [14] 64.6 µM and 48.8 µM and 59.3 µM | [17] 82.4 µM and 82.8 µM | [18] 426 nM and 4.73 µM and 20.8 µM | [19] 19.8 µM and 7.26 µM and 41.3 µM
